The entries come from a sample that favours hits as a whole.
Pf Dd2 growth: blocks in vitro growth of P. falciparum Dd2; P. falciparum Dd2 growth, SYBR Green, 72 h; Potency, µM (series often up to 28.9 µM), for inactives: at the top dose activity, negative = inhibition, actives largely listed as inhibitors; actives 4.3% (n = 120,000); active = well fitted inhibition curve with a large enough effect;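 note: plate controls were DMSO vehicle for no effect and reference drug for full effect; nearly all actives have a fitted effect of over 65% in size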
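Readout: SYBR Green fluorescence, 485 nm excitation, 535 nm emission, after ~16 h lysis at 37C. Before that, Dd2-infected red cells (2.5% hematocrit) grew 72 h with compound, 29 uM top final concentration.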
Active calls of the source: *; i = inactive; [ ] = dose if it differs, or a comment. Potency is the fitted concentration of half-maximal effect.

SMILES	Pf Dd2 growth
Cc1ccc(NC(=O)C2CCN(c3nnc(C)c4c(C)n(-c5ccccc5)nc34)CC2)c(Cl)c1	41%
CN(CCc1ccccn1)C(=O)[C@@]12CCCC[C@H]1N(C)C(=O)CC2	13%
CCN(CC)CCCNc1cc(-c2ccccc2)nc(C)n1	-27%
Cn1cc(S(=O)(=O)N2CCCCCC2)cc1C(=O)NCc1ccc(F)cc1	-5%
COC(=O)C1CCN(CC(O)COc2cccc(CN3CC=C(C)CC3)c2)CC1 (centres undefined)	-5%
CC(C)CN1C(=O)c2cccn2CC1C(=O)NCCCOC(C)C (centres undefined)	-4%
C[C@@H]1CN(C(=O)Cc2cc(F)cc(Cl)c2)CC[C@]1(C)O	-1%
O=C(c1cc(-c2ccc(Br)cc2)n[nH]1)N1CCN(S(=O)(=O)c2ccc(Br)s2)CC1	8.9µM*
O=C(c1ccc(C(F)(F)F)cc1)N1CCC2(C1)C(=O)N(c1ccccc1)c1ccccc12 (centres undefined)	10µM*
c1cnc2c(c1)nc1n2[C@@H](CNC2CCCCC2)COC1	14µM*
Cc1cc(C(N)=O)c(-c2c(C)n[nH]c2C)nc1C	6%
Cc1nc(-c2cccc(Cl)c2)n(CC(=O)NC(C)C)c(=O)c1CCO	-12%
O=C(c1ccc(F)cc1)N1CCC2(COc3ccncc3[S+](=O)([O-])N2)C1 (centres undefined)	17%
Cc1cccc(NC(=O)CSc2nc3c([nH]c4ccccc43)c(=O)n2C)c1	4%
O=C1CCN(C(=O)C2CCN(C(=O)C3CC3)CC2)CCCCCCN1	-6%
O=C(CCC(=O)N1CCn2nc(Cc3ccccc3)cc2C1)NC1CCCC1	-4%
COc1ccc(C(=O)Nc2cc3c(cc2C(=O)c2ccccc2Cl)OCCO3)cc1	23%
Cc1nnc(-c2cc(-c3cccc(F)c3)ccn2)n1CCc1ccccc1	-11%[44.1 µM]
O=C1[C@@H]2C[C@@H](CN2Cc2ccc(Cl)cc2)Oc2ccccc2N1CC1CC1	13µM*
Cc1cc(C)cc(C(=O)Nc2cccc(-c3nnc4n3CCCC4)c2)c1	3.2µM*
COCC(=O)NC[C@@H]1C=C(C)[C@H](CC(=O)N2CCCC2)C[C@H]1C(C)C	-22%[44.1 µM]
CCCNC(=O)CN1C(=O)c2c(c3ccccc3n2C)C1c1ccc(OC)cc1 (centres undefined)	9%
Cc1nn(-c2ccccc2)c2nc(C3CC3)cc(C(=O)NCc3ccccc3Cl)c12	i
Cc1cc(Cl)ccc1S(=O)(=O)NCCn1c(C)cnc1C1CCC1	6.3µM*
CCOC(=O)c1cnc2ccccc2c1Nc1ccc(N2CCOCC2)cc1	28%
SMILES	Pf Dd2 growth
CCO[C@H]1CN(C(=O)c2ccccc2Cc2ccc(C)c(F)c2)C[C@@H]1O	-12%
CCN(C(=O)Cn1c(=O)n(-c2ccccc2)c(=O)c2ccc(C(=O)NCc3ccc4c(c3)OCO4)cc21)c1cccc(C)c1	7.1µM*
Cc1nnc(CN(C)C(=O)c2cccc(S(=O)(=O)N3CCOCC3)c2)o1	-4%
COCCNC(=O)c1ccc(OC2CCN(C(=O)[C@@H](C)N)CC2)c(Cl)c1	-13%
CC(C)c1noc(CC2CCN(C(=O)c3ccc(N(C)C)cc3)CC2)n1	0%
CCOc1ccc(C(=O)N2CCC[C@H]2c2nc(-c3ccccc3)no2)cc1	-3%
CCCN(C(=O)C(=O)Nc1ccc2nc3n(c(=O)c2c1)CCCCC3)c1ccc(OCC)cc1	-16%
O=C(O)C1CC2(CCN(C(=O)c3ccc4c(c3)OCCO4)CC2)CN1 (centres undefined)	-7%
COc1ccc(CCNC(=O)c2ccc3c(c2)N(Cc2ccccc2F)C(=O)c2ccccc2S3(=O)=O)cc1OC	i
CC(C)(C)c1ccc(C(=O)Nc2c(C(=O)c3ccc(F)cc3)oc3ccccc23)cc1	8.9µM*
CC(C)NC(=O)C[C@@H]1O[C@H](CNCc2cccc(Cl)c2)[C@@H](O)[C@H]1O	8%[44.1 µM]
COc1ccccc1-c1nnc2n1C(C(=O)N(C)C)CC2 (centres undefined)	2%[44.1 µM]
Cc1cc(C)n(C(C)C(=O)N2CCn3nc(Cc4ccccc4)cc3C2)n1 (centres undefined)	-28%
CCOC(=O)C1CCCN(C(=O)c2cc3c(Cl)nc4ccccc4c3s2)C1 (centres undefined)	-16%
O=C(C1CCC(=O)N(C2CCCCCC2)C1)N1Cc2ccccc2C1 (centres undefined)	-12%
O=C(c1cccc(F)c1)N1CCC2(CC1)N(CC1CC1)C(=O)CS2=O (centres undefined)	1%
COc1ccc(CN2CCC(N3CCOCC3=O)CC2)cc1	13%
COCCNC(=O)c1ccc2c(c1)N(Cc1cc(C)ccc1C)C(=O)c1ccccc1S2(=O)=O	-25%
CCCCC(=O)N1CCc2cc(OC)c(OC)cc2C1COc1ccc(C(=O)OCC)cc1 (centres undefined)	11µM*
CCN1CCSc2ccc(C(=O)NCc3ccc(OC)cc3)cc21	-21%
Cc1c(Cl)cccc1NC(=O)c1ccc(C(=O)Nc2cccc(Cl)c2C)cc1	30%
Cc1ccc(C2(O)CCN(C(=O)[C@@H](N)Cc3cnc[nH]3)CC2)nc1	-14%
CC(C)(Oc1nn(CC2CC2)c2ccc(CN3CCCC3)cc12)C(=O)NCC(F)(F)F	13µM*
CS(=O)(=O)Cc1ccc(-c2ccc(F)cc2C(F)(F)F)nc1	-3%
COC(=O)CNC(=O)N1CCCCCCNC(=O)[C@@H]2C[C@@H](c3nc(-c4cccnc4)no3)C[C@@H]21	4%
SMILES	Pf Dd2 growth
O=C(NC1CC1)[C@@H]1CN(Cc2cc(F)c(F)cc2F)C[C@H]1CO	-22%
CCn1cc(CN2CCc3nn(CCOC)c(=O)n3CC2)cn1	2%
COCCOc1ccc(C(=O)N[C@@H]2CN(C(=O)Nc3cccc(C#N)c3)CCC[C@H]2O)cc1	i
CCN(CC)CCCNC(=O)CSc1nc2nc(C)c(Cc3c(F)cccc3Cl)c(C)n2n1	-29%
CC(C)c1ccc(NC(=O)Cn2c(=O)n(CC3CCC(C(=O)NCCc4ccccc4)CC3)c(=O)c3ccccc32)cc1 (centres undefined)	3.2µM*
COc1ccccc1CNC[C@H]1Cn2c(-c3cccc(Cl)c3)cnc2CO1	13µM*
COc1cccc(NC(=O)c2cc3c(-c4ccc(Cl)cc4)nn(C)c3s2)c1	3.2µM*
Cc1c(CNC2CCCCCC2)c(C(=O)O)c(C)n1Cc1ccc(F)cc1	8%[5.79 µM]
CCC1COCCN1Cc1cn(-c2ccccc2)nc1-c1ccc(OC)cc1F (centres undefined)	13µM*
CCCC1c2nccn2CCCN1C(=O)CCc1c(C)nn(C)c1C (centres undefined)	35%
CCOC(=O)c1sc(N2C(=O)c3oc4ccc(F)cc4c(=O)c3C2c2cccc(OC)c2)nc1C (centres undefined)	-32%
COc1ccc(C(=O)N2[C@@H]3CC[C@H]2CC(NC(=O)c2ccc(F)cc2)C3)cc1OC (some centres undefined)	i
CCCN1CC[C@H]2COC(=O)N2c2cc(F)ccc2C1	i
CCc1ccc2oc(C(=O)Nc3cccc(Cl)c3C)cc(=O)c2c1	70%
Cc1noc(-c2cn(C3CCN(C(=O)c4ccc(C)c(F)c4)CC3)nn2)n1	i
Cc1cccc(C)c1-n1ncc(C(=O)NCc2ccc3c(c2)OCO3)c1C1CCN(C(=O)OC(C)(C)C)CC1	-31%
Cc1ccc(C(=O)N2C[C@@H](Oc3ccccc3)C[C@H]2C(=O)N2CCOCC2)cn1	2%
N#Cc1cccc(C(=O)N2C[C@@H](CO)[C@H](c3ccccn3)C2)c1	19%
COc1ccc(CNC(=O)C2CCc3nc(N4CCN(C(C)=O)CC4)sc3C2)cc1 (centres undefined)	i

High-throughput results as filed in PubChem BioAssay.
